Assay results taken from PubChem BioAssay (Tox21).
Values without a mark were called inactive. Records with an inconclusive call do not appear. Where a call stands in place of a potency, no number is given. The source made the active and inactive calls. Calls follow the shape of the full dose curve.

Experiments:
[1] = target: Acetylcholinesterase (Homo sapiens) (UniProt P22303); test: Acetylcholinesterase (AChE) small molecule antagonists: colormetric cell-based qHTS assay (AID 1347395); details: SH-SY5Y cells AChE activity, colorimetric (Ellman); series mostly up to 115 µM; also: nearly all actives have a fitted effect of over 30% in size
In short: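 Homogeneous whole-cell format. SH-SY5Y cells seeded overnight, dosed with compound (30 min, 37 C, 5% CO2), then given DTNB/acetylthiocholine cocktail for 90 min at 37 C; colorimetric signal.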

[2] = target: Acetylcholinesterase (Homo sapiens) (UniProt P22303); test: Acetylcholinesterase (AChE) small molecule antagonists: enzyme-based qHTS assay (AID 1347397); details: Potency: AChE enzyme activity inhibition; outcome: AChE enzyme activity inhibition; series mostly up to 115 µM; also: nearly all actives have a fitted effect of over 55% in size
In short: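 In this quantitative HTS, compounds from the Tox21 10K collection were preincubated 30 min at ambient temperature with recombinant human AChE dispensed at 50 mU/mL. Hydrolysis of acetylthiocholine was then followed for 10 min by DTNB colour development.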

[3] = target: Acetylcholinesterase (Homo sapiens) (UniProt P22303); test: Acetylcholinesterase (AChE) small molecule antagonists: enzyme-based qHTS assay with human liver microsomes (AID 1347399); details: Potency: qHTS inhibition; outcome: qHTS inhibition; series mostly up to 115 µM; also: nearly all actives have a fitted effect of over 60% in size
In short: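 Recombinant human AChE (50 mU/mL in the enzyme mix) and human liver microsomes (0.25 mg/mL final) were preincubated with compound and NADPH (0.25 mg/mL final) for 30 min at 37 C. Acetylthiocholine/DTNB was then added; thiocholine was read colorimetrically after 10 min at room temperature.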
Potency is read from the fitted curve at half-maximal effect.

Sequence of Acetylcholinesterase (Homo sapiens) (P22303 whole entry, looked up): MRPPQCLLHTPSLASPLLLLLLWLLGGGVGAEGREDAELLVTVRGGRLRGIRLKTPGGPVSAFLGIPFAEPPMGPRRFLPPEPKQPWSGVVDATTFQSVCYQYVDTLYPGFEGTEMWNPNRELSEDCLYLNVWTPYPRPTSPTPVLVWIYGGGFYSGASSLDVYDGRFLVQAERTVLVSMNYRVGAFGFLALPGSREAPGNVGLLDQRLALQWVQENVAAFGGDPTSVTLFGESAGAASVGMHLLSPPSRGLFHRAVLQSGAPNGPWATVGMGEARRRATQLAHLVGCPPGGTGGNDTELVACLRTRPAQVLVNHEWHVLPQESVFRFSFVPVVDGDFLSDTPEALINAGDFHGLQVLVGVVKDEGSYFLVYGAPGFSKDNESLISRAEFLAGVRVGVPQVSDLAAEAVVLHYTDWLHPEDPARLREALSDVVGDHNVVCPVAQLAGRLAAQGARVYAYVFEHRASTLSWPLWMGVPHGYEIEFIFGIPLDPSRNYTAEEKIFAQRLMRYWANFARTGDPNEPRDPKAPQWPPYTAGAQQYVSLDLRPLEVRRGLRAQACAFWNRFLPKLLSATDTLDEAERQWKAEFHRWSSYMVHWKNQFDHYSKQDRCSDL

CCN1CCN(C(=O)N[C@@H](C(=O)N[C@@H]2C(=O)N3C(C(=O)O)=C(CSc4nnnn4C)CS[C@H]23)c2ccc(O)cc2)C(=O)C1=O
Potency [1]: inactive
Potency [2]: inactive
Potency [3]: inactive

CNCc1ccc(NC(=O)c2c[nH]c3c2C(=O)CCC3)cc1
Potency [1]: 35.6 µM (active)
Potency [2]: inactive
Potency [3]: inactive

CCCCC/C=C\C=C\C(=O)OCC
Potency [1]: inactive
Potency [2]: inactive
Potency [3]: inactive

CCCCCCCCCCCCCC[P+](CCCC)(CCCC)CCCC (tested in a mixture with another compound)
Potency [1]: inactive
Potency [2]: inactive
Potency [3]: inactive

CC/C=C\CC/C=C/CO
Potency [1]: inactive
Potency [2]: inactive
Potency [3]: inactive

O=C(/C=C/c1ccccc1)NCCO
Potency [1]: inactive
Potency [2]: inactive
Potency [3]: inactive

CCOC(=O)C(Br)c1ccccc1 (centres undefined)
Potency [1]: 71 µM (active)
Potency [2]: inactive
Potency [3]: inactive

CCOc1cc(N)c(Cl)cc1C(=O)NCC1CN(Cc2ccc(F)cc2)CCO1 (centres undefined)
Potency [1]: inactive
Potency [2]: inactive
Potency [3]: inactive

CCN(CC)CCOC(=O)C(Cc1cccc2ccccc12)CC1CCCO1 (centres undefined)
Potency [1]: inactive
Potency [2]: inactive
Potency [3]: inactive

O=C(O)c1cc(O)c2ccccc2c1O
Potency [1]: inactive
Potency [2]: inactive
Potency [3]: inactive

O=[N+]([O-])C1(Br)COCOC1
Potency [1]: inactive
Potency [2]: inactive
Potency [3]: inactive

Oc1cc2ccccc2c2ccccc12
Potency [1]: inactive
Potency [2]: inactive
Potency [3]: inactive

CC1(C)S[C@@H]2[C@H](N=CN3CCCCCC3)C(=O)N2[C@H]1C(=O)O
Potency [1]: inactive
Potency [2]: inactive
Potency [3]: inactive

CC(O)CCCCn1c(=O)c2c(ncn2C)n(C)c1=O (centres undefined)
Potency [1]: inactive
Potency [2]: inactive
Potency [3]: inactive

COc1c(C)c2c(c(O)c1C/C=C(\C)CCC(=O)OCCN1CCOCC1)C(=O)OC2
Potency [1]: 27.5 µM (active)
Potency [2]: inactive
Potency [3]: inactive

CN[C@H]1CC[C@@H](c2ccc(Cl)c(Cl)c2)c2ccccc21
Potency [1]: inactive
Potency [2]: inactive
Potency [3]: inactive

Nc1nc2ccccc2n1Cc1ccc(F)cc1
Potency [1]: inactive
Potency [2]: inactive
Potency [3]: inactive

NC1[C@H]2CN(c3nc4c(cc3F)c(=O)c(C(=O)O)cn4-c3ccc(F)cc3F)C[C@@H]12 (some centres undefined)
outcome [1]: inactive
outcome [2]: inactive
outcome [3]: inactive

Nc1ccc([N+](=O)[O-])cc1O
Potency [1]: inactive
Potency [2]: inactive
Potency [3]: inactive

O=S(=O)(O)SSS(=O)(=O)O
Potency [1]: 71 µM (active)
Potency [2]: 71 µM (active)
Potency [3]: 71 µM (active)

CCN(CC)CCOc1ccc(C(O)(Cc2ccc(Cl)cc2)c2ccc(C)cc2)cc1 (centres undefined)
Potency [1]: inactive
Potency [2]: inactive
Potency [3]: inactive

Nc1cc(C(Cl)=C(Cl)Cl)c(S(N)(=O)=O)cc1S(N)(=O)=O
Potency [1]: inactive
Potency [2]: inactive
Potency [3]: inactive

Nc1ccn(C2CO[C@H](CO)O2)c(=O)n1 (some centres undefined)
Potency [1]: inactive
Potency [2]: inactive
Potency [3]: inactive

C[Si]1(C)O[Si](C)(C)O[Si](C)(C)O1
Potency [1]: inactive
Potency [2]: inactive
Potency [3]: inactive

COc1ccc(C(=O)NCc2ccc(OCCN(C)C)cc2)cc1OC
Potency [1]: 6.92 µM (active)
Potency [2]: 27.5 µM (active)
Potency [3]: inactive

CN1C(=O)OC(C)(C)C1=O
Potency [1]: inactive
Potency [2]: inactive
Potency [3]: inactive

CC(CN)CC(C)(C)CCN (centres undefined)
Potency [1]: inactive
Potency [2]: inactive
Potency [3]: inactive

c1ccc(C(O[C@H]2CCCN(CCc3ccc4c(c3)OCO4)C2)c2ccccc2)cc1
Potency [1]: inactive
Potency [2]: inactive
Potency [3]: inactive

CCCCCCCCCCCCN(CCO)CCO
Potency [1]: inactive
Potency [2]: inactive
Potency [3]: inactive

COC(=O)C1CC(=O)C(C(=O)OC)CC1=O (centres undefined)
activity, negative = inhibition [1]: 2.2% [at 10.5 µM]
activity change, negative = inhibition [2]: 0.472% [at 10.5 µM]
activity change, negative = inhibition [3]: -0.962% [at 10.5 µM]

CN1C(=O)c2ccc([N+](=O)[O-])cc2C1=O
Potency [1]: inactive
Potency [2]: inactive
Potency [3]: inactive

N#CSc1ccc(N)c([N+](=O)[O-])c1
Potency [1]: inactive
Potency [2]: inactive
Potency [3]: inactive

CC1(C)S[C@@H]2[C@H](NC(=O)C(c3ccccc3)S(=O)(=O)O)C(=O)N2[C@H]1C(=O)O (some centres undefined)
Potency [1]: inactive
Potency [2]: inactive
Potency [3]: inactive

CCN(CC)C(=O)c1cc(S(=O)(=O)Cc2ccccc2)c(N2CCC(c3ccccc3)CC2)cc1N(CC)CCN(C)C
Potency [1]: inactive
Potency [2]: inactive
Potency [3]: inactive

CC(C(O)c1ccccc1)N(C)CCOC(c1ccccc1)c1ccccc1 (centres undefined)
Potency [1]: inactive
Potency [2]: inactive
Potency [3]: inactive

Cc1ccc(-c2ncc(Cl)cc2-c2ccc(S(C)(=O)=O)cc2)cn1
Potency [1]: 27.5 µM (active)
Potency [2]: inactive
Potency [3]: inactive

C=CCSCC1Nc2cc(Cl)c(S(N)(=O)=O)cc2S(=O)(=O)N1 (centres undefined)
Potency [1]: inactive
Potency [2]: inactive
Potency [3]: inactive

CCN(CC)CCNC(=O)COc1ccc(OC)cc1
Potency [1]: inactive
Potency [2]: inactive
Potency [3]: inactive
